A selection: hits, their analogues and other compounds. The true share with any hit is near 12%.
L3MBTL1 inh – blocks human L3MBTL1 | AlphaScreen L3MBTL1–H3K9me1 peptide binding | Potency, µM (doses to about 57.1 µM), without a hit: at the top dose activity, negative = inhibition, hits mostly inhibitors | hit rate 0.66% among 230,000; further: on the % scale 0 is the no-effect control and ±100 the full control effect; nearly all actives have a fitted effect of over 60% in size
Target sequence (Q9Y468 whole entry, looked up): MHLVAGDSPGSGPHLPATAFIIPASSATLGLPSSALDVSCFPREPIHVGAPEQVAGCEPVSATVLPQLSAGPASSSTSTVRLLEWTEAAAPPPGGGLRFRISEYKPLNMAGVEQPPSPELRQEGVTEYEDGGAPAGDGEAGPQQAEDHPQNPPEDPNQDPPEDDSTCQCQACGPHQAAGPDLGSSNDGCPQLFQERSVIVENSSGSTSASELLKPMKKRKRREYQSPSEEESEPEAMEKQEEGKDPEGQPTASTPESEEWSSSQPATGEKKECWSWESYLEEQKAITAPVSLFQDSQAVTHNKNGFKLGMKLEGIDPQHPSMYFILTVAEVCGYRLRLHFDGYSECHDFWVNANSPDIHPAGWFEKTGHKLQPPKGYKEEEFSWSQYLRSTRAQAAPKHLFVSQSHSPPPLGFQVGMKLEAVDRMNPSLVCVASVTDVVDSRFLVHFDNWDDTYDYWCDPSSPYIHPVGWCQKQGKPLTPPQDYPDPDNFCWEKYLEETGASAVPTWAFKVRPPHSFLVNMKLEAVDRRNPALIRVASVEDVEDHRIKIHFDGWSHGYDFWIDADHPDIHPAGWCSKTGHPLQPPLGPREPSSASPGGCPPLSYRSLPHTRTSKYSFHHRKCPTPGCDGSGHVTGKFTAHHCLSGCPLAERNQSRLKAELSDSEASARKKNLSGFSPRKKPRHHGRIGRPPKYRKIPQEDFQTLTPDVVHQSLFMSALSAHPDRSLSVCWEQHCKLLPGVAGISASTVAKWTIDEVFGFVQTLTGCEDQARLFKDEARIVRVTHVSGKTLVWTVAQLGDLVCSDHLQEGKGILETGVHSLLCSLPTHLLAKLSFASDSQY
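First, the protein-peptide complex forms for 30 min at room temperature (L3MBTL1 50 nM, biotinylated H3K9me1 peptide 75 nM). Next, compounds are pin-transferred and incubated 30 min. Finally, AlphaScreen beads are added and read after 30 min.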
G9a block – inhibitors of human histone lysine methyltransferase G9a | Q96KQ7 | G9a H3K9 monomethylation, AlphaScreen, 2 h | Potency, µM (highest dose often 102 µM), for inactives: at the top dose activity, negative = inhibition, usual class: inhibitors | hit rate 8.8% among 350,000; further: on the % scale 0 is the no-effect control and ±100 the full control effect; nearly all actives have a fitted effect of over 75% in size
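AlphaScreen detection with an anti-monomethyl H3K9 antibody quantified product after a 2 h room-temperature reaction containing 500 nM biotinylated H3K9 peptide, 20 µM SAM and 20 nM enzyme, which had been preincubated 15 min with compound.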
BAZ2B inh – BAZ2B (human) inhibition. hit rate 4.4% among 360,000. AID 504333. AlphaScreen BAZ2B-H3K14Ac peptide displacement. Potency, µM (top dose mostly 114 µM), for the others: at the highest dose activity change, negative = inhibition, hits mostly inhibitors. Q9UIF8; further: on the % scale 0 is the no-effect control and ±100 the full control effect; nearly all actives have a fitted effect of over 60% in size
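Compounds, titrated to a top concentration of 110 uM, were incubated 30 min at room temperature with preformed BAZ2B/acetyl-K14 H3 peptide complex (50 nM each). Proximity signal was measured by AlphaScreen after 20 min with beads.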
HP1b binding inh – blocks HP1-beta chromodomain binding to methylated histone tails | P83916 | AlphaScreen HP1-beta / biotin-H3K9me3 peptide binding | Potency, µM (titrated, usually from 114 µM), for the others: top-dose activity change, negative = inhibition, actives largely listed as inhibitors | hit rate 0.56% among 390,000 | AID 540317; further: nearly all actives have a fitted effect of over 70% in size
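Compound inhibition of the preformed complex between 50 nM HP1-beta and 50 nM biotinylated H3K9me3 peptide was read by AlphaScreen. Buffer was PBS pH 7.4 with 0.01% Tween-20. Incubations ran 30 min at room temperature, with 10 ug/mL donor/acceptor beads.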
JMJD2A Tudor inh – blocks the human JMJD2A Tudor domain; O75164; AlphaScreen JMJD2A-Tudor / H3K4me3 peptide binding; Potency, µM (top dose mostly 114 µM), for the others: at the highest dose activity change, negative = inhibition, most hits filed as inhibitors; hit rate 4.4% among 390,000; AID 504339; further: on the % scale 0 is the no-effect control and ±100 the full control effect; nearly all actives have a fitted effect of over 50% in size
Sfp PPTase inh – blocks B. subtilis Sfp PPTase activity | Potency, µM, without a hit: largest response in the series, negative = inhibition, most hits filed as inhibitors | Q9F4F7 | AID 1490 | Biochemical Sfp PPTase activity, qHTS | hit rate 3.5% among 310,000;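 further: the enzyme is Sfp with the accession as filed and its product quenches rhodamine fluorescence; 0% = enzyme reaction without inhibitor and -100% = no enzyme wells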
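Fluorescence-quenching assay: 15 nM Sfp-PPTase preincubated 15 min at room temperature with compound, then 5 uM rhodamine-CoA and 12.5 uM BHQ-2-labelled YbbR peptide added. Fluorescence (ex 525/em 598 nm) read at start and after 30 min; difference gives rate.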
* hit, by the source's call; ? = inconclusive; . = not tested or not shown; ! = a repeat was not active; [ ] = another dose, or the depositor's remark. The call rests on the fitted dose curve; in most records, active means well fitted curve in the direction sought with a large enough effect; inconclusive means small, poorly fitted or top-dose-only effect, or another doubt; inactive means no such curve, though single readings can be large; an effect the other way counts as inactive or inconclusive. Potency means the concentration at half of the fitted maximal effect.

SMILES | L3MBTL1 inh | G9a block | BAZ2B inh | HP1b binding inh | JMJD2A Tudor inh | Sfp PPTase inh
CCn1c(SCC(=O)c2ccc(O)c(O)c2)nnc1-c1ccccc1 | ? | 14µM* | ? | 10% | ? | -18%
Cc1oc(-c2cccc(Cl)c2)nc1CS(=O)(=O)CC(=O)NCc1ccccc1Cl | . | -5%[59 µM] | ? | 26% | -16% | .
CCOc1ccc(C(=O)NCc2ccco2)cc1OCC | -5% | -7% | 6% | 12% | -6% | 18%
Cc1ccc(S(=O)(=O)N/N=C/c2ccccc2O)cc1[N+](=O)[O-] | -3% | ? | -38% | 5% | -11% | 10%
O=S(=O)(c1ccccc1C(F)(F)F)N1CCN(c2nc(-c3cccs3)nc3ccccc23)CC1 | . | . | . | 54% | -11% | .
CCOc1ccc(S(=O)(=O)N2CCN(c3cc(Cl)ccc3Cl)CC2)c2ccccc12 | . | -32%[59 µM] | -9% | 19% | -1% | .
CN(C)c1ccc(C(O)c2cc3ccccc3s2)cc1 (stereo not drawn) | . | . | . | ? | 32µM* | .
CCOc1ccc(NC(=O)CC2SC(=O)N(c3ccccc3)C2=O)cc1 (stereo not drawn) | 4% | . | ? | -4% | -29% | 10µM*
CCOc1ccc2nc(N(CCCN(C)C)C(=O)c3ccc4c(c3)CCCC4)sc2c1 | . | 45µM* | ? | -4% | ? | -24%
COc1ccc(N2CCN(c3ccc(N4C(=O)CC(C)C4=O)cc3[N+](=O)[O-])CC2)cc1 (stereo not drawn) | -20% | 40µM* | ? | -29% | ? | 17%
COc1ccc(N2CCN(C(=O)Cc3c(C(=O)O)c(C)cn3C)CC2)cc1 | . | 0%[59 µM] | -13% | 7% | -12% | .
CN(C)S(=O)(=O)c1cccc(-c2nnc(SCc3cc(Cl)cc4c3OCOC4)n2N)c1 | 4% | 8.9µM* | -27% | ? | 40µM* | 32µM*
O=C(C(=S)N1CCOCC1)c1c[nH]c2ccccc12 | -12% | -122%[59 µM] | ? | 12% | 5% | 11µM*
CCOC(=O)c1c(NC(=O)CSc2ncn[nH]2)sc(C)c1C | -10% | 45µM* | -12% | -17% | -24% | -25%
CN1CCc2c1nc1ccccc1c2NC(=O)CN1CCCC1 | 4% | . | ? | -16% | 5.6µM* | -21%
CCCCn1c(N)c(N(CCOC)C(=O)C2CCN(C(=O)c3ccc(Cl)cc3)CC2)c(=O)[nH]c1=O | 2% | 56µM* | -6% | 35% | -3% | .
CCOc1ccccc1NC(=O)C(=O)N/N=C/c1cc(Br)ccc1O | . | 14% | 8.9µM* | 23% | ? | 8%
Cc1ccccc1NC(=S)N(C)Cc1cccs1 | . | -3%[12.7 µM] | 3% | 26% | -16% | 13%
Cc1ccc(NC(=S)/C(=C(\[O-])c2ccc(Cl)s2)[n+]2cccc(CO)c2)cc1C | -3% | 45µM* | 12% | ? | 50µM* | 25µM*
Cc1cccn2c(=O)c3cc(C(=O)NCCc4ccccc4)c(=N)n(Cc4ccco4)c3nc12 | . | 18% | -3% | 48% | -19% | 32µM*
O=S(=O)(Nc1ccccc1O)c1cccc2cccnc12 | -3% | ? | -31% | 39% | 4% | -21%
CC(C)Cn1cnc2c(c(-c3ccccc3)c(-c3ccccc3)n2Cc2ccco2)c1=N | . | ? | ? | -16% | ? | -22%
Cc1ccc[n+](C(C)C(=O)Nc2ccc(C)c(C)c2)c1 (stereo not drawn) | 5% | 15% | ? | 13% | -18% | 12%
CC(C)Cc1csc(=S)[nH]1 | . | . | . | 6%[57 µM] | 4µM* | .
NC(=O)c1c(NC(=O)c2ccccc2)sc2c1CCN(Cc1ccccc1)C2 | 3% | 3% | -4% | 47% | -18% | 15%
SMILES | L3MBTL1 inh | G9a block | BAZ2B inh | HP1b binding inh | JMJD2A Tudor inh | Sfp PPTase inh
O=c1[nH]c2c(s1)C(c1ccco1)C1C3CCC(C3)C1S2 (stereo not drawn) | . | 7.9µM* | 50µM* | -13% | ? | 45µM*
CCNc1oc(-c2cccc3ccccc23)nc1C#N | . | 0%[59 µM] | -3% | 16% | -7% | 2%
CC1CN(C(=O)N[C@@H](Cc2ccccc2)C(=O)O)CC(C)O1 (stereo partly drawn) | 3% | 56µM* | -7% | 25% | -2% | 10%
OC[C@H]1O[C@@H]2O[C@H]3[C@H](O)[C@@H](O)[C@@H](O[C@H]4[C@H](O)[C@@H](O)[C@@H](O[C@H]5[C@H](O)[C@@H](O)[C@@H](O[C@H]6[C@H](O)[C@@H](O)[C@@H](O[C@H]7[C@H](O)[C@@H](O)[C@@H](O[C@H]8[C@H](O)[C@@H](O)[C@@H](O[C@H]1[C@H](O)[C@H]2O)O[C@@H]8CO)O[C@@H]7CO)O[C@@H]6CO)O[C@@H]5CO)O[C@@H]4CO)O[C@@H]3CO | . | 32%[59 µM] | . | . | . | 47%
COc1ccc(C(=O)Nc2ccccc2C(=O)Nc2ccc(C(=O)O)cc2)cc1 | -12% | ? | -17% | 45% | -13% | 8%
Cc1cc2c(cc1S(=O)(=O)CCC(=O)N(C)Cc1ccccc1)OCC(=O)N2 | 3% | 11µM* | 13µM*! | ? | 20µM*! | 1%
CC(C)CCNC(=O)C(=O)Nc1ccccc1 | . | -36% | 4% | 2% | -22% | 9%
O=C(Nc1nnc(N2CCCCCC2)s1)Nc1ccccc1C(F)(F)F | . | -11%[59 µM] | 0% | 13% | -9% | .
COc1cccc(C(=O)NCc2nnc(SCC(=O)Nc3nccs3)n2-c2ccccc2)c1 | -12% | 6%[59 µM] | -4% | 30% | -7% | 18%
COc1ccc(CCNC(=S)N2CCN(S(=O)(=O)c3ccc(C)cc3)CC2)cc1 | 6% | 50µM* | 10% | 6% | 3% | .
FC(F)c1nc2ccccc2[nH]1 | -29% | . | 40µM* | 23% | -8% | ?
Cc1cccc(NC(=O)CNC(=O)c2cc(C3CC3)nn2-c2ccccc2)c1C | -18% | 50µM* | -11% | 20% | -19% | .
Cc1ccc(C(=O)COC(=O)c2cc(-c3ccc(Cl)cc3)nc3ccccc23)cc1 | . | 25%[59 µM] | 16% | 56% | 12% | .
CCC(=O)N1CCc2cc(CNS(=O)(=O)c3cc(Cl)ccc3OC)ccc21 | . | 12%[59 µM] | 0% | 18%[57 µM] | -16% | .
CC(=O)O[C@]1(C)CC[C@]23CC1C(C)(C)C2CC[C@@H]3C (stereo partly drawn) | . | . | . | . | . | 11%
Cc1cc(C2=NNC(=NC3CC3)SC2)c(C)n1-c1ccccc1 | -14% | 28µM* | ? | -14% | ? | -28%
O=C1C(C=NCc2ccccn2)=C(O)c2ccccc21 | ? | 4% | 89µM* | 21% | -7% | -11%
CCc1ccccc1-n1c(SCC(=O)N2CCCC2)nnc1-c1ccccn1 | -27% | -9%[59 µM] | 56µM* | 19% | ? | 9%
COc1ccc(NC(=O)CN(C)C(=O)c2ccc(-c3cccc(C(F)(F)F)c3)o2)cc1 | . | 21% | -21% | 8% | -15% | 19%
